Experimental findings from PubChem BioAssay AID449762 (Southern Research Specialized Biocontainment Screening …, 2010) are described below.

SMILES strings stand for the structures. Out of some 330,000 compounds screened, about 1,900 (0.58%) were called active. Roughly 4% stayed inconclusive and do not appear here. No stated cut-off is given here; in the data, inconclusive means inhibition above about 70% without an active follow-up result; inactive means below that. The list is a sample of the results. Results with a measured potency or affinity are listed apart.

A short description of this assay: M. tuberculosis growth inhibition, HTS (AID 449762).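 Further: bacterial growth assessed after seven days of incubation.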 Conditions: M. tuberculosis H37Rv growth inhibition, 7H9 media; at 25 µM; stronger effect = higher value.
For the compound `CCn1cc(/C=N\NC(=O)c2c[nH]c3ccccc23)c(C)n1`, the inhibition (as a rule, the drop in the measured response relative to a control, in per cent) is 4.35% (inactive).

Turning to `COc1cccc2c(=S)c(CCC(C)=O)c(C)[nH]c12`, the inhibition is -1.19% (inactive).

With `O=C(c1ccccc1)N1N=C(c2ccc(F)cc2)CC1(O)C(F)(F)F` (configuration not stated), the inhibition is 14.8% (inactive).

For the compound `O=C(c1ccccc1)N1N=C(c2ccccc2)CC1(O)C(F)(F)F` (configuration not stated), the inhibition is 17.4% (inactive).

Take `COc1ccccc1C1CCN(Cc2ccccc2)CC1`: the inhibition was -7.77% (inactive).

For the compound `COc1ccccc1C1CCN(Cc2ccc(Cl)c(Cl)c2)CC1`, the inhibition is 6.04% (inactive).

Regarding `CCCn1c(=S)[nH]c2cc(C(=O)NCC3CCCO3)ccc2c1=O` (configuration not stated), the inhibition is -7.34% (inactive).

As to `COc1ccc(C=Nc2cccc3c(=O)[nH][nH]c(=O)c23)c2ccccc12`, the inhibition was -1.04% (inactive).

On to `Cc1ccc(C)c(/C=N/NC(=S)NC(C)C)c1`, for which the inhibition was -0.52% (inactive).

Take `Cc1ccc(/C=N/NC(=O)C(=O)N/N=C/c2ccc(C)o2)o1`: the inhibition is -4.38% (inactive).

Regarding `COC(=O)N/N=C/c1cc(Br)ccc1O`, the inhibition is -4.56% (inactive).

As for `CC(C)NC(=S)N/N=C/c1ccc(C(C)(C)C)cc1`, the inhibition is 3.03% (inactive).

With `COC(=O)c1nonc1NCn1nnc2ccccc21`, the inhibition was -13.7% (inactive).

As for `Cc1ccccc1-n1c(-c2ccoc2)nc2ccccc2c1=O`, the inhibition was 13.6% (inactive).

As to `O=C(CCN1CCN(c2ccccc2F)CC1)Nc1ccc(F)cc1`, the inhibition is -1.83% (inactive).

As to `S=c1[nH]nc(C2CCCCC2)n1/N=C/C=C/c1ccccc1`, the inhibition is 0.75% (inactive).

For the compound `Cc1cc(C(=O)OCC(=O)N2CCc3ccccc32)c(C)o1`, the inhibition was 0.97% (inactive).

`CC(C)(C)c1ccc(OCCC(=O)OCC(=O)NC2CC2)cc1`: the inhibition was -4.78% (inactive).

Consider `Cc1ccc(OCCC(=O)OCC(=O)NC(=O)NC2CCCC2)cc1`, for which the inhibition is 6.88% (inactive).

With `Cc1cc(=O)oc2c(C)c(OC(C)C(=O)NCC(O)c3ccccc3)ccc12` (configuration not stated), the inhibition is 0.93% (inactive).

On to `C[C@H](CO)N1C[C@H](C)[C@@H](CN(C)S(=O)(=O)c2ccc(F)cc2)Oc2c(NC(=O)NC3CCCCC3)cccc2C1=O`, for which the inhibition is 6.78% (inactive).

As to `CCOC(=O)C1CCCN(C2CCN(Cc3nc(-c4ccccc4)no3)CC2)C1` (configuration not stated), the inhibition is -1.09% (inactive).

For the compound `Cc1c(Nc2cc(=O)oc3ccccc23)c(=O)n(-c2ccccc2)n1C`, the inhibition is -1.53% (inactive).

On to `CCCc1ccc(S(=O)(=O)NCCc2ccncc2)cc1`, for which the inhibition is 2.76% (inactive).

For the compound `CCCCc1ccc(S(=O)(=O)NCCc2ccncc2)cc1`, the inhibition is 21.7% (inactive).

For `CCC(C(=O)Nc1cccc(S(=O)(=O)N(C)c2ccccc2)c1)c1ccccc1` (configuration not stated), the inhibition is -1.21% (inactive).

For `O=C(O)c1cccc(Nc2ccc([N+](=O)[O-])c3nonc23)c1`, the inhibition is 2.67% (inactive).

Take `COc1cccc(Nc2c([N+](=O)[O-])cncc2[N+](=O)[O-])c1`: the inhibition was 65.1% (inactive).

`O=C(COC(=O)CSc1ccc(F)cc1)NCc1ccco1`: the inhibition is -1.1% (inactive).

On to `O=C(O)c1cccc(S(=O)(=O)Nc2cccc3ccccc23)c1`, for which the inhibition was 20.9% (inactive).

Turning to `CCN(CC)CCOc1ccc2c(c1)C(=NO)c1cc(OCCN(CC)CC)ccc1-2`, the inhibition is 9.59% (inactive).

As for `NC(N)=NN=C1c2ccccc2-c2ccccc21`, the inhibition is 6.09% (inactive).

`O=C(Cc1cccc(NC(=O)C2CCN(C(=O)C3CCCC3)CC2)c1)Nc1cccc(C(=O)N2CCCC2)c1`: the inhibition was -2.63% (inactive).

For `CC(=O)Nc1ccc(NS(=O)(=O)c2ccc(-c3cnc(C4CC4)o3)cc2)cc1`, the inhibition was -1.71% (inactive).

`COc1ccc(Cl)cc1S(=O)(=O)N(C)CC(=O)N1CCCC1`: the inhibition was 7.61% (inactive).

With `Cc1ccc(C)c(NC(=O)COc2coc(CN3CCc4ccccc43)cc2=O)c1`, the inhibition was 47.8% (inactive).

For the compound `CCOC(=O)c1ccc(NC(=O)COc2coc(CN3CCc4ccccc43)cc2=O)cc1`, the inhibition was 34.3% (inactive).

On to `COc1ccc(OC)c(NC(=O)Cn2cc(C#N)c3ccccc32)c1`, for which the inhibition is -1.64% (inactive).

For the compound `Cc1ccc(S(=O)(=O)NC(=O)COc2ccccc2C)c(C)c1`, the inhibition is 0.6% (inactive).

As for `O=C(CCC1CCCCC1)NC1=NCCS1`, the inhibition was -6.25% (inactive).

In the case of `c1ccc(N/N=C2\CCCc3ccccc32)nc1`, the inhibition was 9.09% (inactive).

For `Cc1cc(NC2CCCCC2)nc2ccccc12`, the inhibition is 10% (inactive).

As for `O=C(NNC(=O)C1CCN(C(=O)Nc2ccccc2)CC1)c1ccc([N+](=O)[O-])cc1`, the inhibition was -0.74% (inactive).

Consider `COc1cc(NC(=O)NNC(=O)c2cc3occc3n2C)cc(OC)c1OC`, for which the inhibition is -1.55% (inactive).

Regarding `O=C(Nc1ccc(OC(F)F)cc1)c1ncc(Cl)c(Cl)c1Cl`, the inhibition is 3.27% (inactive).

Turning to `Cc1ccc(CS(=O)(=O)c2ncc(Cl)c(C(=O)Nc3ccc(OC(F)F)cc3)n2)cc1`, the inhibition is 1.02% (inactive).

Consider `CCCCN(C(=O)c1c(CC)noc1C)c1c(N)n(CCCC)c(=O)[nH]c1=O`, for which the inhibition is -5.14% (inactive).

`COc1cccc(CNC(=O)c2nnn(CC(=O)Nc3ccc4c(c3)OCO4)c2N)c1`: the inhibition was -1.11% (inactive).

As for `CCOC(=O)c1ccc(Oc2nc(N(C)C)nc(N(C)C)n2)cc1`, the inhibition is 17% (inactive).

In the case of `CCOC(=O)c1ccc(Oc2nc(OC)nc(N(C)C)n2)cc1`, the inhibition is 4.44% (inactive).

Consider `CCc1nnc(N/N=C/c2ccccc2F)n1N`, for which the inhibition is 31.3% (inactive).

With `CCc1nnc(N/N=C/c2cc(Br)c(O)cc2O)n1N`, the inhibition is 0.32% (inactive).

Turning to `CCN(CCn1cccn1)Cc1nc(-c2ccc(C(=O)OC)cc2)no1`, the inhibition was 24% (inactive).

For the compound `COC(=O)c1ccc(-c2noc(CN(Cc3ccncc3)CC3CCCO3)n2)cc1` (configuration not stated), the inhibition is 41.2% (inactive).

Consider `O=C(CSc1nnnn1C1CCCC1)N1CCOCC1`, for which the inhibition is -0.48% (inactive).

For `COc1ccc(NC(=O)CCN2CCN(S(=O)(=O)c3cc(Cl)ccc3Cl)CC2)cc1`, the inhibition is -9.19% (inactive).

With `Fc1ccccc1Oc1nc(-c2ccncc2)nc2ccccc12`, the inhibition is 4.31% (inactive).

For `O=C(N/N=C/c1c(O)n(Cc2ccccc2)c(=O)[nH]c1=O)c1ccccc1O`, the inhibition is 14.7% (inactive).

Take `O=C(Nc1nc2ccccc2[nH]1)C1CC1`: the inhibition was -4.47% (inactive).

With `CC(=O)Nc1nc2ccccc2[nH]1`, the inhibition was -2.83% (inactive).

Take `O=C1CC(=O)N(c2ccccc2)c2ccccc21`: the inhibition is 8.88% (inactive).

In the case of `O=C1CCCCC(=O)N(c2ccccc2)c2ccccc21`, the inhibition is 4.12% (inactive).
